From paper PMC11006913
Residue numbers refer to the chain shown, from its start.

Key:
Assay in all cases: PBM; 200 nM protein, PBS
Details in all cases: dsDNA, one strand shown
NKX2-6 = molecular target: T1, NKX2-6 (Homo sapiens, UniProt A6NCS4 118-204)
T1 sequence: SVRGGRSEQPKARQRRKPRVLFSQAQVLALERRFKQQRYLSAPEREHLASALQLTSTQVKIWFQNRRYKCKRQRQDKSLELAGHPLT

PROP1 [1] = molecular target: PROP1 (Homo sapiens, UniProt O75360 56-141)
PROP1 [2] = molecular target: PROP1 (Homo sapiens, UniProt O75360 56-141, R99H)
PROP1 [3] = molecular target: PROP1 (Homo sapiens, UniProt O75360 56-141, F88S)
SIX6 [4] = molecular target: T2, SIX6 (Homo sapiens, UniProt O95475 114-200, L167I)
T2 sequence: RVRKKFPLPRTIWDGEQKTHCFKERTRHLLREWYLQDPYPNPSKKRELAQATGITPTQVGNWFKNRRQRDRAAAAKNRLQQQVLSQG

SIX6 [5] = molecular target: T3, SIX6 (Homo sapiens, UniProt O95475 114-200, L143V)
T3 sequence: T2 sequence with L30V, I54L

SIX6 [6] = molecular target: T4, SIX6 (Homo sapiens, UniProt O95475 114-200, H141N)
T4 sequence: T2 sequence with H28N, I54L

SIX6 [7] = molecular target: T5, SIX6 (Homo sapiens, UniProt O95475 114-200, T165P)
T5 sequence: T2 sequence with T52P, I54L

SIX6 [8] = molecular target: T6, SIX6 (Homo sapiens, UniProt O95475 114-200, L167M)
T6 sequence: T2 sequence with I54M

SIX6 [9] = molecular target: T7, SIX6 (Homo sapiens, UniProt O95475 114-200, L143M)
T7 sequence: T2 sequence with L30M, I54L

SIX6 [10] = molecular target: T8, SIX6 (Homo sapiens, UniProt O95475 114-200, L143I)
T8 sequence: T2 sequence with L30I, I54L

SIX6 [11] = molecular target: T9, SIX6 (Homo sapiens, UniProt O95475 114-200, T165G)
T9 sequence: T2 sequence with T52G, I54L

SIX6 [12] = molecular target: T10, SIX6 (Homo sapiens, UniProt O95475 114-200, T139Q)
T10 sequence: T2 sequence with T26Q, I54L

SIX6 [13] = molecular target: T11, SIX6 (Homo sapiens, UniProt O95475 114-200, T165A)
T11 sequence: T2 sequence with T52A, I54L

SIX6 [14] = molecular target: T12, SIX6 (Homo sapiens, UniProt O95475 114-200, L167V)
T12 sequence: T2 sequence with I54V

SIX6 [15] = molecular target: T13, SIX6 (Homo sapiens, UniProt O95475 114-200)
T13 sequence: T2 sequence with I54L

SIX6 [16] = molecular target: T14, SIX6 (Homo sapiens, UniProt O95475 114-200, T165I)
T14 sequence: T2 sequence with T52I, I54L

PRRX1 = PRRX1 (Homo sapiens, UniProt P54821 80-166, F113S)
MSX2 [17] = molecular target: MSX2 (Homo sapiens, UniProt P35548 130-214, R199I)
MSX2 [18] = molecular target: MSX2 (Homo sapiens, UniProt P35548 130-214)
Sequence of MSX2 (Homo sapiens, UniProt P35548 130-214) (P35548 130-214): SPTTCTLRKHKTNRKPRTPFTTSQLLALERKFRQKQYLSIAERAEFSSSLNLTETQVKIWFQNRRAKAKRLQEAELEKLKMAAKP

Sequence of PROP1 (Homo sapiens, UniProt O75360 56-141, R99H) (O75360 56-141 R99H): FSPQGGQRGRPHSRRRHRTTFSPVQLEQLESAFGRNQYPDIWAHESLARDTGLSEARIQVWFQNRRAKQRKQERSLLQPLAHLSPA
Sequence of PROP1 (Homo sapiens, UniProt O75360 56-141, F88S) (O75360 56-141 F88S): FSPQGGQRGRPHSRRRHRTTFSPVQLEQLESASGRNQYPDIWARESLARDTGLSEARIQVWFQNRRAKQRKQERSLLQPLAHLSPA
Sequence of PROP1 (Homo sapiens, UniProt O75360 56-141) (O75360 56-141): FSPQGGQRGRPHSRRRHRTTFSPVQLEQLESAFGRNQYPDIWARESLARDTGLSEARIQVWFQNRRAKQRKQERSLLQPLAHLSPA
Sequence of MSX2 (Homo sapiens, UniProt P35548 130-214, R199I) (P35548 130-214 R199I): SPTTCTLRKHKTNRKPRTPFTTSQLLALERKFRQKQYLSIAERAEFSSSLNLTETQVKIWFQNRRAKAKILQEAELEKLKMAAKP
Sequence of PRRX1 (P54821 80-166 F113S): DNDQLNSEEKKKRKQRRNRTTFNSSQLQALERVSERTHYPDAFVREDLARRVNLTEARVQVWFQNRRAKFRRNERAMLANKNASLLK

AGCCTGGG
binding signal (NKX2-6): 8.48 upbm affinity estimate (log intensity, higher = more binding, comparable within an allelic series)

CTCATTAA
binding signal (PROP1 [1]): 11 upbm affinity estimate (log intensity, higher = more binding, comparable within an allelic series) | binding signal (PROP1 [2]): 10.6 upbm affinity estimate (log intensity, higher = more binding, comparable within an allelic series) | binding signal (PROP1 [3]): 7.48 upbm affinity estimate (log intensity, higher = more binding, comparable within an allelic series)

CGTCCCGC
binding signal (SIX6 [4]): 8.81 upbm affinity estimate (log intensity, higher = more binding, comparable within an allelic series) | binding signal (SIX6 [5]): 8.68 upbm affinity estimate (log intensity, higher = more binding, comparable within an allelic series) | binding signal (SIX6 [6]): 8.86 upbm affinity estimate (log intensity, higher = more binding, comparable within an allelic series) | binding signal (SIX6 [7]): 8.88 upbm affinity estimate (log intensity, higher = more binding, comparable within an allelic series) | binding signal (SIX6 [8]): 8.79 upbm affinity estimate (log intensity, higher = more binding, comparable within an allelic series) | binding signal (SIX6 [9]): 8.75 upbm affinity estimate (log intensity, higher = more binding, comparable within an allelic series) | binding signal (SIX6 [10]): 8.79 upbm affinity estimate (log intensity, higher = more binding, comparable within an allelic series) | binding signal (SIX6 [11]): 8.8 upbm affinity estimate (log intensity, higher = more binding, comparable within an allelic series) | binding signal (SIX6 [12]): 8.84 upbm affinity estimate (log intensity, higher = more binding, comparable within an allelic series) | binding signal (SIX6 [13]): 8.8 upbm affinity estimate (log intensity, higher = more binding, comparable within an allelic series) | binding signal (SIX6 [14]): 8.87 upbm affinity estimate (log intensity, higher = more binding, comparable within an allelic series) | binding signal (PROP1 [1]): 6.64 upbm affinity estimate (log intensity, higher = more binding, comparable within an allelic series) | binding signal (SIX6 [15]): 8.76 upbm affinity estimate (log intensity, higher = more binding, comparable within an allelic series) | binding signal (PROP1 [2]): 6.65 upbm affinity estimate (log intensity, higher = more binding, comparable within an allelic series) | binding signal (SIX6 [16]): 8.78 upbm affinity estimate (log intensity, higher = more binding, comparable within an allelic series) | binding signal (PROP1 [3]): 6.67 upbm affinity estimate (log intensity, higher = more binding, comparable within an allelic series)

GACTCGGC
binding signal (NKX2-6): 9.17 upbm affinity estimate (log intensity, higher = more binding, comparable within an allelic series)

TAAATTAA
binding signal (PRRX1): 11.2 upbm affinity estimate (log intensity, higher = more binding, comparable within an allelic series) | binding signal (PROP1 [1]): 11.2 upbm affinity estimate (log intensity, higher = more binding, comparable within an allelic series) | binding signal (PROP1 [2]): 11 upbm affinity estimate (log intensity, higher = more binding, comparable within an allelic series) | binding signal (PROP1 [3]): 7.74 upbm affinity estimate (log intensity, higher = more binding, comparable within an allelic series)

ATTATTAA
binding signal (PRRX1): 11 upbm affinity estimate (log intensity, higher = more binding, comparable within an allelic series)

CTAATGAC
binding signal (NKX2-6): 11.7 upbm affinity estimate (log intensity, higher = more binding, comparable within an allelic series)

GGCCCCCC
binding signal (SIX6 [4]): 8.65 upbm affinity estimate (log intensity, higher = more binding, comparable within an allelic series) | binding signal (SIX6 [5]): 8.57 upbm affinity estimate (log intensity, higher = more binding, comparable within an allelic series) | binding signal (SIX6 [6]): 8.65 upbm affinity estimate (log intensity, higher = more binding, comparable within an allelic series) | binding signal (SIX6 [7]): 8.56 upbm affinity estimate (log intensity, higher = more binding, comparable within an allelic series) | binding signal (SIX6 [8]): 8.73 upbm affinity estimate (log intensity, higher = more binding, comparable within an allelic series) | binding signal (SIX6 [9]): 8.77 upbm affinity estimate (log intensity, higher = more binding, comparable within an allelic series) | binding signal (SIX6 [10]): 8.57 upbm affinity estimate (log intensity, higher = more binding, comparable within an allelic series) | binding signal (SIX6 [11]): 8.61 upbm affinity estimate (log intensity, higher = more binding, comparable within an allelic series) | binding signal (SIX6 [12]): 8.85 upbm affinity estimate (log intensity, higher = more binding, comparable within an allelic series) | binding signal (SIX6 [13]): 8.73 upbm affinity estimate (log intensity, higher = more binding, comparable within an allelic series) | binding signal (SIX6 [14]): 8.56 upbm affinity estimate (log intensity, higher = more binding, comparable within an allelic series) | binding signal (SIX6 [15]): 8.69 upbm affinity estimate (log intensity, higher = more binding, comparable within an allelic series) | binding signal (SIX6 [16]): 8.78 upbm affinity estimate (log intensity, higher = more binding, comparable within an allelic series)

GCCGCTCC
binding signal (SIX6 [4]): 9.16 upbm affinity estimate (log intensity, higher = more binding, comparable within an allelic series) | binding signal (SIX6 [5]): 8.94 upbm affinity estimate (log intensity, higher = more binding, comparable within an allelic series) | binding signal (SIX6 [6]): 9.15 upbm affinity estimate (log intensity, higher = more binding, comparable within an allelic series) | binding signal (SIX6 [7]): 8.87 upbm affinity estimate (log intensity, higher = more binding, comparable within an allelic series) | binding signal (SIX6 [8]): 9.07 upbm affinity estimate (log intensity, higher = more binding, comparable within an allelic series) | binding signal (SIX6 [9]): 9.12 upbm affinity estimate (log intensity, higher = more binding, comparable within an allelic series) | binding signal (SIX6 [10]): 8.99 upbm affinity estimate (log intensity, higher = more binding, comparable within an allelic series) | binding signal (SIX6 [11]): 9.14 upbm affinity estimate (log intensity, higher = more binding, comparable within an allelic series) | binding signal (SIX6 [12]): 9.17 upbm affinity estimate (log intensity, higher = more binding, comparable within an allelic series) | binding signal (SIX6 [13]): 9.12 upbm affinity estimate (log intensity, higher = more binding, comparable within an allelic series) | binding signal (SIX6 [14]): 9.06 upbm affinity estimate (log intensity, higher = more binding, comparable within an allelic series) | binding signal (SIX6 [15]): 9.12 upbm affinity estimate (log intensity, higher = more binding, comparable within an allelic series) | binding signal (SIX6 [16]): 9.09 upbm affinity estimate (log intensity, higher = more binding, comparable within an allelic series)

GCGCAGCC
binding signal (SIX6 [4]): 8.75 upbm affinity estimate (log intensity, higher = more binding, comparable within an allelic series) | binding signal (SIX6 [5]): 8.82 upbm affinity estimate (log intensity, higher = more binding, comparable within an allelic series) | binding signal (SIX6 [6]): 8.75 upbm affinity estimate (log intensity, higher = more binding, comparable within an allelic series) | binding signal (SIX6 [7]): 8.87 upbm affinity estimate (log intensity, higher = more binding, comparable within an allelic series) | binding signal (SIX6 [8]): 8.77 upbm affinity estimate (log intensity, higher = more binding, comparable within an allelic series) | binding signal (SIX6 [9]): 8.72 upbm affinity estimate (log intensity, higher = more binding, comparable within an allelic series) | binding signal (SIX6 [10]): 8.74 upbm affinity estimate (log intensity, higher = more binding, comparable within an allelic series) | binding signal (SIX6 [11]): 8.7 upbm affinity estimate (log intensity, higher = more binding, comparable within an allelic series) | binding signal (SIX6 [12]): 8.82 upbm affinity estimate (log intensity, higher = more binding, comparable within an allelic series) | binding signal (SIX6 [13]): 8.78 upbm affinity estimate (log intensity, higher = more binding, comparable within an allelic series) | binding signal (SIX6 [14]): 8.72 upbm affinity estimate (log intensity, higher = more binding, comparable within an allelic series) | binding signal (SIX6 [15]): 8.73 upbm affinity estimate (log intensity, higher = more binding, comparable within an allelic series) | binding signal (SIX6 [16]): 8.7 upbm affinity estimate (log intensity, higher = more binding, comparable within an allelic series)

CCCCCTCG
binding signal (MSX2 [17]): 9.51 upbm affinity estimate (log intensity, higher = more binding, comparable within an allelic series) | binding signal (MSX2 [18]): 9.66 upbm affinity estimate (log intensity, higher = more binding, comparable within an allelic series)

CCTCATTA
binding signal (PRRX1): 10.7 upbm affinity estimate (log intensity, higher = more binding, comparable within an allelic series)

AGTCATTA
binding signal (PRRX1): 10.4 upbm affinity estimate (log intensity, higher = more binding, comparable within an allelic series)

GGAGCTCC
binding signal (MSX2 [17]): 9.52 upbm affinity estimate (log intensity, higher = more binding, comparable within an allelic series) | binding signal (MSX2 [18]): 9.28 upbm affinity estimate (log intensity, higher = more binding, comparable within an allelic series)

GCCGCCGC
binding signal (MSX2 [17]): 9.4 upbm affinity estimate (log intensity, higher = more binding, comparable within an allelic series) | binding signal (MSX2 [18]): 9.37 upbm affinity estimate (log intensity, higher = more binding, comparable within an allelic series)

GGTCATTA
binding signal (MSX2 [17]): 11.6 upbm affinity estimate (log intensity, higher = more binding, comparable within an allelic series) | binding signal (MSX2 [18]): 12.7 upbm affinity estimate (log intensity, higher = more binding, comparable within an allelic series)

ACTAATGG
binding signal (PROP1 [1]): 9.71 upbm affinity estimate (log intensity, higher = more binding, comparable within an allelic series) | binding signal (PROP1 [2]): 9.39 upbm affinity estimate (log intensity, higher = more binding, comparable within an allelic series) | binding signal (PROP1 [3]): 7.3 upbm affinity estimate (log intensity, higher = more binding, comparable within an allelic series)

CGAGGCAC
binding signal (MSX2 [17]): 9.52 upbm affinity estimate (log intensity, higher = more binding, comparable within an allelic series) | binding signal (MSX2 [18]): 9.5 upbm affinity estimate (log intensity, higher = more binding, comparable within an allelic series)
